We go through eight molecules from PubChem BioAssay (Tox21).

Where “and” joins values, the source holds several entries; their conditions need not be identical. Equal values may be shown once. Records with an inconclusive call do not appear. A structure can be active in one record and inactive in another. Calls of active or inactive are those of the source. Unless noted, the call rests on the fitted dose curve; in most records, active means well fitted curve in the direction sought with a large enough effect in the repeat runs; inconclusive means weak or mixed curves; inactive means no such curve, though single readings can be large; an effect the other way counts as inactive or inconclusive.

The nature of experiment [1]: qHTS assay to identify aromatase inhibitors - cell viability counter screen (AID 743084;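 further: cells stimulated with testosterone during compound exposure; nearly all actives have a fitted effect of over 55% in size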). (In qHTS, concentration-response curves come from the screen itself.)
A short description of experiment [2]: qHTS assay to identify small molecule that activate the aryl hydrocarbon receptor (AhR) signaling pathway - cell viability counter screen (AID 743086).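 Further: HepG2 liver cells carrying the AhR DRE luciferase reporter; series mostly up to about 70 µM; nearly all actives have a fitted effect of over 45% in size.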 The procedure, abridged: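 HepG2-AhR-luc (HG2L7.5c1) cells, 4000/well, treated 24 h at 37 C with compound; viability measured as CellTiter-Fluor fluorescence after 30 min in the same wells as the luciferase read.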

A short description of experiment [3]: qHTS assay to identify small molecule antagonists of the peroxisome proliferator-activated receptor gamma (PPARg) signaling pathway - cell viability counter screen (AID 743194). Further: nearly all actives have a fitted effect of over 55% in size. The procedure, abridged: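 Cytotoxicity counter screen in PPARg-bla HEK293H cells, same wells as reporter assay. Compounds plus 50 nM rosiglitazone (final) for 17 h at 37 C, then viability read by CellTiter-Glo luminescence.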

Experiment [4] is described as follows: qHTS assay for small molecule agonists of the antioxidant response element (ARE) signaling pathway (AID 743202; active means well fitted activation curve with a large enough effect in the signal ratio in the repeat runs, not every such curve was filed as active; the % refers to the signal ratio). The procedure, abridged: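 HepG2 ARE-bla reporter line, 2,000 cells/well; 5 h preincubation 37 C/5% CO2; compound (DMSO) 16 h 37 C; B/G FRET substrate 2 h RT; fluorescence intensity.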
A short description of experiment [5]: qHTS assay for small molecule agonists of the antioxidant response element (ARE) signaling pathway - cell viability counter screen (AID 743203; calls by dose curve; further: nearly all actives have a fitted effect of over 55% in size). The procedure, abridged:
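Viability counter screen: CellTiter-Glo luminescence, read after 30 min at room temperature, in ARE-bla HepG2 wells. Compound exposure lasted 16 h at 37C/5% CO2, following a 5 h pre-incubation of the cells after plating.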

Experiment [6] in a line: qHTS assay for small molecule activators of the heat shock response signaling pathway - cell viability counter screen (AID 743209). Further: nearly all actives have a fitted effect of over 50% in size. The procedure, abridged:
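Cytotoxicity counter screen run in the same wells as the heat-shock bla reporter assay: HeLa HSE-bla cells, 5 h compound exposure at 37 C, viability read by CellTiter-Glo luminescence.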

Experiment [7] can be described thus: qHTS assay for small molecule activators of the heat shock response signaling pathway (AID 743210; active means well fitted activation curve with a large enough effect in the signal ratio in the repeat runs, with a control signal flat, not every such curve was filed as active; the % refers to the signal ratio; further: series mostly up to about 63 µM). The procedure, abridged: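 Beta-lactamase reporter read-out: FRET substrate fluorescence after 2.5 h at RT, following 5 h compound treatment at 37 C of HeLa cells carrying HSE-driven bla reporter; quantitative HTS format.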
Experiment [8] in a line: qHTS assay to identify small molecule agonists of the peroxisome proliferator-activated receptor delta (PPARd) signaling pathway - cell viability counter screen (AID 743211). Further: nearly all actives have a fitted effect of over 55% in size. Further: potency means the concentration at half of the fitted maximal effect. The procedure, abridged: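 PPARd-bla HEK293H cells (UAS-beta-lactamase reporter) were treated with compounds for 17 h at 37 C. Viability was then read in the same wells by CellTiter-Glo luminescence after 30 min at room temperature.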

Experiment [9] has as its target Peroxisome proliferator-activated receptor delta (Homo sapiens) (UniProt Q03181). Put plainly: qHTS assay to identify small molecule agonists of the peroxisome proliferator-activated receptor delta (PPARd) signaling pathway (AID 743212; calls by dose curve). The procedure, abridged: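 Read-out: beta-lactamase FRET fluorescence after 2 h room-temperature incubation with LiveBLAzer B/G substrate. Cells were HEK293H carrying a UAS-bla reporter for PPARd, treated at 37 C with DMSO-dissolved compounds.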

A short description of experiment [10]: qHTS assay to identify small molecule antagonists of the peroxisome proliferator-activated receptor delta (PPARd) signaling pathway - cell viability counter screen (AID 743213). Further: nearly all actives have a fitted effect of over 50% in size. Further: potency means the concentration at half of the fitted maximal effect. The procedure, abridged: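 Same-well viability: cells pre-incubated 5 h, dosed with compound plus 300 nM L165041, kept 17 h at 37 C, FRET substrate 2 h RT, then CellTiter-Glo 30 min RT and luminescence.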

For experiment [11], the target named is Peroxisome proliferator-activated receptor delta (Homo sapiens) (UniProt Q03181). Put plainly: qHTS assay to identify small molecule antagonists of the peroxisome proliferator-activated receptor delta (PPARd) signaling pathway (AID 743215; active means well fitted inhibition curve with a large enough effect in the signal ratio in the repeat runs, not every such curve was filed as active; the % refers to the signal ratio;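 further: cells stimulated with agonist L165041 at 300 nM final during compound exposure; series mostly up to about 62 µM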). The procedure, abridged:
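Agonist L165041 (300 nM final) added with compound to PPARd-bla HEK293H UAS-bla reporter cells; 17 h incubation at 37 C. Read-out: LiveBLAzer FRET substrate, 2 h at room temperature, fluorescence intensity.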

Experiment [12] addresses Bile acid receptor (Homo sapiens) (UniProt Q96RI1). Put plainly: qHTS assay to identify small molecule antagonists of the farnesoid-X-receptor (FXR) signaling pathway (AID 743217; active means well fitted inhibition curve with a large enough effect in the signal ratio in the repeat runs, not every such curve was filed as active; the % refers to the signal ratio). The procedure, abridged: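 Antagonist mode: chenodeoxycholic acid at 50 uM final stimulates a UAS-driven beta-lactamase reporter in HEK 293T FXR-bla cells during 16 h, 37C compound exposure. Read-out is FRET substrate fluorescence after 2 h at room temperature.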

For experiment [13] the target is unchanged. Put plainly: qHTS assay to identify small molecule agonists of the farnesoid-X-receptor (FXR) signaling pathway (AID 743220; active means well fitted activation curve with a large enough effect in the signal ratio in the repeat runs, not every such curve was filed as active; the % refers to the signal ratio). The procedure, abridged:
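FXR-UAS-bla HEK 293T cells carrying a UAS-driven beta-lactamase reporter were plated for 5 h at 37C/5% CO2, then exposed to DMSO-dissolved Tox21 10K compounds for 16 h at 37C. A LiveBLAzer B/G FRET substrate was loaded for 2 h at room temperature before fluorescence reading.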

Experiment [14] in a line: qHTS assay to identify small molecule antagonists of the farnesoid-X-receptor (FXR) signaling pathway - cell viability counter screen (AID 743221; active means well fitted cell-killing curve with a large enough effect in the repeat runs, not every such curve was filed as active; further: nearly all actives have a fitted effect of over 50% in size). The procedure, abridged: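 FXR-UAS-bla HEK 293T cells were treated with test compounds plus chenodeoxycholic acid (50 uM final) for 16 h at 37 C. Cell viability in the same wells was then read as CellTiter-Glo luminescence after 30 min at room temperature.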

For experiment [15], the target named is Vitamin D3 receptor (Homo sapiens) (UniProt P11473). Put plainly: qHTS assay to identify small molecule agonists of the vitamin D receptor (VDR) signaling pathway (AID 743222; calls by dose curve). The procedure, abridged: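 Agonist mode, beta-lactamase reporter: fluorescence from LiveBLAzer B/G FRET substrate (2 h, room temperature) read after 16 h compound treatment at 37 C of VDR-bla cells, which were pre-incubated 4 h after seeding.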

The target is the same in experiment [16]. Briefly: qHTS assay to identify small molecule antagonists of the vitamin D receptor (VDR) signaling pathway (AID 743223; active means well fitted inhibition curve with a large enough effect in the signal ratio in the repeat runs, not every such curve was filed as active; the % refers to the signal ratio; further: potency means the concentration at half of the fitted maximal effect). The procedure, abridged:
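VDR-bla cells were plated, incubated 4 h at 37C, then given compound and 1alpha,25-dihydroxyvitamin D3 (3 nM final). After 16 h at 37C, LiveBLAzer B/G FRET substrate was added for 2 h at room temperature and fluorescence read.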

For experiment [17], the target named is Aryl hydrocarbon receptor (Homo sapiens) (UniProt P35869). Put plainly: qHTS assay to identify small molecule that activate the aryl hydrocarbon receptor (AhR) signaling pathway (AID 743085). Further: nearly all actives have a fitted effect of over 15% in size. Further: potency means the concentration at half of the fitted maximal effect.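 On activation: HG2L7.5c1 human HepG2 liver cells with stably integrated DRE-driven firefly reporter; series mostly up to about 70 µM.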 The procedure, abridged:
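HepG2 cells (HG2L7.5c1) stably carrying a firefly luciferase reporter driven by 20 dioxin responsive elements were exposed to compound for 24 h at 37C after a 5 h settling period; luminescence rise (ONE-Glo) indicated activation.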

Experiment [18] can be described thus: qHTS assay to identify small molecule agonists of the farnesoid-X-receptor (FXR) signaling pathway - cell viability counter screen (AID 743218). Further: nearly all actives have a fitted effect of over 45% in size. Further: potency means the concentration at half of the fitted maximal effect. The procedure, abridged:
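Viability counter screen in the same wells: CellTiter-Glo luminescence, 30 min room-temperature incubation, measured after the beta-lactamase read. Cells were GeneBLAzer FXR-UAS-bla HEK 293T, compound-treated 16 h at 37C.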

Experiment [19] deals with Peroxisome proliferator-activated receptor gamma (Homo sapiens) (UniProt P37231). Put plainly: qHTS assay to identify small molecule agonists of the peroxisome proliferator-activated receptor gamma (PPARg) signaling pathway (AID 743094; active means well fitted activation curve with a large enough effect in the signal ratio in the repeat runs, not every such curve was filed as active; the % refers to the signal ratio). The procedure, abridged:
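Agonist activity was taken from a beta-lactamase reporter (FRET substrate, 1 h at room temperature) in HEK293H cells carrying a PPARg UAS-bla construct. Compounds in DMSO were incubated 17 h at 37C after a 5 h cell pre-incubation.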

Experiment [20] has the same target. Briefly: qHTS assay to identify small molecule antagonists of the peroxisome proliferator-activated receptor gamma (PPARg) signaling pathway (AID 743191; calls by dose curve; further: series mostly up to about 63 µM; nearly all actives have a fitted effect of over 30% in size). The procedure, abridged:
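GeneBLAzer PPARg UAS-bla HEK293H cells, 5 h post-plating, exposed to compounds 17 h at 37C. LiveBLAzer B/G FRET substrate added for 1 h at room temperature; beta-lactamase reporter read by fluorescence intensity.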

Aryl hydrocarbon receptor (Homo sapiens), sequence (P35869 whole entry, looked up): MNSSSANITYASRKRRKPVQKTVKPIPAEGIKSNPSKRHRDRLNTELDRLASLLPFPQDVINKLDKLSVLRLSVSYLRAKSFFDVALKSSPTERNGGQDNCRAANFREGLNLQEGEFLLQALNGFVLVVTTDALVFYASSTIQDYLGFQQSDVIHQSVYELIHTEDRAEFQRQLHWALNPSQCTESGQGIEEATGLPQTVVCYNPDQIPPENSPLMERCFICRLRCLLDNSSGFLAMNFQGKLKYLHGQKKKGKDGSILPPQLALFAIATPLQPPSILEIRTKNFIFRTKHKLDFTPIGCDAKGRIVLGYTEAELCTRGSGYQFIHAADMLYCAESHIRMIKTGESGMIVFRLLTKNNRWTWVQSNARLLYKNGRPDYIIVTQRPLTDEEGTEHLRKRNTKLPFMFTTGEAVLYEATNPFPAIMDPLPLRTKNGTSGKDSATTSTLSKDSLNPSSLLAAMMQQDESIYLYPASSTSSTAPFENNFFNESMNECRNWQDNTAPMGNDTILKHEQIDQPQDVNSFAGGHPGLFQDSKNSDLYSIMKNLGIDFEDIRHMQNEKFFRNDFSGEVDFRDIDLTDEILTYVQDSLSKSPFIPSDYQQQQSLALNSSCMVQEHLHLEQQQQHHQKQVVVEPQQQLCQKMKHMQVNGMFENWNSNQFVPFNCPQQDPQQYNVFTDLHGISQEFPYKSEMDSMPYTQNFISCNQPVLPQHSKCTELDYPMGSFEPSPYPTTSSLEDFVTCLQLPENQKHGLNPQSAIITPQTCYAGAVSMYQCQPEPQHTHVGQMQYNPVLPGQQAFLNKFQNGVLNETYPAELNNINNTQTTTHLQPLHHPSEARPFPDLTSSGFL
Vitamin D3 receptor (Homo sapiens), sequence (P11473 whole entry, looked up): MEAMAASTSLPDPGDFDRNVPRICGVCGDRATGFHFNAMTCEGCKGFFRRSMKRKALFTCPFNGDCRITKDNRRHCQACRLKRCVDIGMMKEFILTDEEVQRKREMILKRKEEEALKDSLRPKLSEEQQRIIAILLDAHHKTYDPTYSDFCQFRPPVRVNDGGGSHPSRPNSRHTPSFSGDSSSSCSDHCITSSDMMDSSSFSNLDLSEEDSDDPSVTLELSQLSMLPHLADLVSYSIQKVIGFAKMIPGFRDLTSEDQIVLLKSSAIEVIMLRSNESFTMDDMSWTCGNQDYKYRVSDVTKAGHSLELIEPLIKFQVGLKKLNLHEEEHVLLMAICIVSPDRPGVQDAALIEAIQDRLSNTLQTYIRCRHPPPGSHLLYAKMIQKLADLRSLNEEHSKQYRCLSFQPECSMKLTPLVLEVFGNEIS
Bile acid receptor (Homo sapiens), sequence (Q96RI1 whole entry, looked up): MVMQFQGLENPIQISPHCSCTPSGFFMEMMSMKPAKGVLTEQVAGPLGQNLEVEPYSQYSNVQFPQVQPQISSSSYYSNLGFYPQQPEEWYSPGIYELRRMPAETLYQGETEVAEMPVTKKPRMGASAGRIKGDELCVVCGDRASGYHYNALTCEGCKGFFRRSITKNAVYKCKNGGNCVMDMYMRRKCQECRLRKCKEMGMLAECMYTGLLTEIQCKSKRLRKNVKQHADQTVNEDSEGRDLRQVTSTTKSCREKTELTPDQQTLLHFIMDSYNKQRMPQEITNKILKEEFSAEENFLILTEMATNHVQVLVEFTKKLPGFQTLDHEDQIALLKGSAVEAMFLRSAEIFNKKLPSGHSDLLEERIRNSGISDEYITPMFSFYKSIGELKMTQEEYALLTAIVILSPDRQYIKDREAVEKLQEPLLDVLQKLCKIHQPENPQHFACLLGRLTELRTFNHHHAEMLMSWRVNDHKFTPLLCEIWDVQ
Peroxisome proliferator-activated receptor delta (Homo sapiens), sequence (Q03181 whole entry, looked up): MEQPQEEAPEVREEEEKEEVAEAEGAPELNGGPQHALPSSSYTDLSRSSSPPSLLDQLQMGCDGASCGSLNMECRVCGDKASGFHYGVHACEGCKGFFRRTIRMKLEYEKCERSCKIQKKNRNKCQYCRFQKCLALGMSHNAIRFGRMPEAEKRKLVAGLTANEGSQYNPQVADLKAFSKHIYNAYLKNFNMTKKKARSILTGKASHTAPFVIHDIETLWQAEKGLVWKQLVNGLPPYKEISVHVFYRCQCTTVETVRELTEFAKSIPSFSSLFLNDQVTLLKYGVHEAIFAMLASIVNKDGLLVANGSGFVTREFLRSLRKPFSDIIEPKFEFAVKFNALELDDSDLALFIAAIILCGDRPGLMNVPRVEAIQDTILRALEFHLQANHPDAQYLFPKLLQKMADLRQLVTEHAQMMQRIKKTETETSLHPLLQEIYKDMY
Peroxisome proliferator-activated receptor gamma (Homo sapiens), sequence (P37231 whole entry, looked up): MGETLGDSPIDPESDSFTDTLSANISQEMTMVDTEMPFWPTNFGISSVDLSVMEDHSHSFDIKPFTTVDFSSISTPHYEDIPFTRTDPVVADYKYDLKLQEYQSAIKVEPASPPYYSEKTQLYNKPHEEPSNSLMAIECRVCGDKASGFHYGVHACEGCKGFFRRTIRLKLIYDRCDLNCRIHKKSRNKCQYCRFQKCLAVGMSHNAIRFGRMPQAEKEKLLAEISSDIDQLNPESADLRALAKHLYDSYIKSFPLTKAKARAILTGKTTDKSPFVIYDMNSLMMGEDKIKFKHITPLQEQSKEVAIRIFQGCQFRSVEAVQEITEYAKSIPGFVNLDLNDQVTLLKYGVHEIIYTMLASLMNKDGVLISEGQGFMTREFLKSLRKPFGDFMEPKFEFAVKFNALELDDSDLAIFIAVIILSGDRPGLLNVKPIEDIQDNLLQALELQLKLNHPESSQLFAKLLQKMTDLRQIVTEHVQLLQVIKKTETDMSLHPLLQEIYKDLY

`O=C(OCc1ccccc1)c1ccccc1`: the Potency result in experiment [1], in experiment [2], in [3], in [4], in experiment [5] and in [8] was “inactive” in each case. The Potency entry in [10], in experiment [12] and in experiment [16] was “inactive” each time. Moreover, the outcome in experiment [6], in [7], in experiment [9], in experiment [11], in experiment [13] and in experiment [14] was inactive. The outcome in experiment [15] was inactive.

Take `NC(=O)NO`: the Potency entry in experiment [1], in experiment [17], in experiment [2], in [3], in [4] and in experiment [5] was “inactive” in each case. Besides, the Potency entry in experiment [8], in [10], in experiment [18] and in experiment [16] was “inactive” each time. The molecule was called inactive in experiment [6], in experiment [7], in experiment [9], in [11], in experiment [14] and in [15].

Turning to `NCCNc1cccc2ccccc12`, the Potency entry in experiment [1], in experiment [19] and in experiment [5] was “inactive” throughout. In addition, the Potency in experiment [17] is 29.8 µM (active) and 54.4 µM (active) and 66.9 µM (active); in experiment [8], 54.9 µM (active) and 47.8 µM (active) and inactive; in [10] it was 34.6 µM (active) and 30.2 µM (active) and inactive; in experiment [18], 43.6 µM (active) and 30.2 µM (active) and inactive; in experiment [16], 43.6 µM (active) and inactive. Moreover, the result in experiment [6], in [7], in experiment [9], in [11], in experiment [14] and in [15] was inactive.

For `COc1ccc(O)cc1`, the Potency result in experiment [1], in experiment [17], in experiment [2], in [3], in experiment [5] and in experiment [8] was “inactive” throughout. The Potency result in [10], in experiment [18] and in experiment [16] was “inactive” throughout. The outcome in experiment [6], in experiment [7], in experiment [9], in [11], in experiment [14] and in [15] was inactive.

On to `CCCCCCCCCCCCCC(=O)OC(C)C`, for which the Potency result in experiment [1], in [17], in [2], in [3], in experiment [4] and in [5] was “inactive” throughout. Moreover, the Potency result in [8], in experiment [10], in experiment [12] and in experiment [16] was “inactive” throughout. The outcome in experiment [6], in experiment [7], in [9], in experiment [11], in [13] and in experiment [14] was inactive. Also, in experiment [15], the result was inactive.

For `CCn1cc(C(=O)O)c(=O)c2ccc(C)nc21`, the Potency result in experiment [1], in experiment [2], in experiment [20], in experiment [3], in experiment [4] and in experiment [5] was “inactive” throughout. The Potency entry in experiment [8], in [10], in [12] and in [16] was “inactive” throughout. Besides, the molecule was classed as inactive in experiment [6], in experiment [7], in experiment [9], in experiment [11], in experiment [13] and in experiment [14]. For the same molecule, the molecule was called inactive in [15].

`Cc1cnc(NC(=O)C2=C(O)c3ccccc3S(=O)(=O)N2C)s1`: the Potency result in experiment [1], in experiment [2], in [3], in experiment [5], in [8] and in [10] was “inactive” in each case. Also, the Potency result in [12] and in [18] was “inactive” in each case. For the same molecule, the Potency result in [17] is “inactive and 61.1 µM (active)”. Besides, the molecule was called inactive in experiment [6], in experiment [7], in experiment [9], in experiment [11], in experiment [13] and in experiment [14].

Consider `CN(C)Cc1cc(CN(C)C)c(O)c(CN(C)C)c1`, for which the Potency result in experiment [1], in [17], in experiment [2], in experiment [3], in [4] and in experiment [5] was “inactive” throughout. Besides, the Potency result in [8], in experiment [10] and in experiment [12] was “inactive” each time. Further, the call in [6], in experiment [7], in experiment [13] and in experiment [14] was inactive.
